# Screening data: PubChem, Buhrlage Lab, Dana-Farber Cancer Institute and Novartis Institutes for BioMedical Research (Cambridge, Mass)
# OTUD3 block – blocks human OTUD3 ubiquitin-rhodamine cleavage; inhibition, % at 25 µM; AID 1645858; purified OTUD3, Ub-rhodamine fluorescence, 2 h; 47,000 tested, 0.7% active; Q5T2D3
# USP30 block – blocks human USP30 ubiquitin-rhodamine cleavage. Q70CQ3. purified USP30, Ub-rhodamine cleavage fluorescence. inhibition, % at 25 µM. 47,000 tested, 5.3% active. AID 1645860
# USP28 inh – inhibitors of human USP28 deubiquitinase. purified USP28, Ub-rhodamine cleavage fluorescence, 30 min. inhibition, % at 25 µM. 47,000 tested, 3% active. AID 1645857
# USP8 inh – blocks human USP8 ubiquitin-rhodamine cleavage; inhibition, % at 20 µM; P40818; AID 1645853; purified USP8, Ub-rhodamine cleavage fluorescence, 30 min; 47,000 tested, 4.2% active
# USP17 block – inhibitors of human USP17 deubiquitinase; A8MUK1; purified USP17, Ub-rhodamine cleavage fluorescence, 3 h; inhibition, % at 50 µM; 47,000 tested, 6.5% active; AID 1645855
# Target sequence (A8MUK1 whole entry, looked up): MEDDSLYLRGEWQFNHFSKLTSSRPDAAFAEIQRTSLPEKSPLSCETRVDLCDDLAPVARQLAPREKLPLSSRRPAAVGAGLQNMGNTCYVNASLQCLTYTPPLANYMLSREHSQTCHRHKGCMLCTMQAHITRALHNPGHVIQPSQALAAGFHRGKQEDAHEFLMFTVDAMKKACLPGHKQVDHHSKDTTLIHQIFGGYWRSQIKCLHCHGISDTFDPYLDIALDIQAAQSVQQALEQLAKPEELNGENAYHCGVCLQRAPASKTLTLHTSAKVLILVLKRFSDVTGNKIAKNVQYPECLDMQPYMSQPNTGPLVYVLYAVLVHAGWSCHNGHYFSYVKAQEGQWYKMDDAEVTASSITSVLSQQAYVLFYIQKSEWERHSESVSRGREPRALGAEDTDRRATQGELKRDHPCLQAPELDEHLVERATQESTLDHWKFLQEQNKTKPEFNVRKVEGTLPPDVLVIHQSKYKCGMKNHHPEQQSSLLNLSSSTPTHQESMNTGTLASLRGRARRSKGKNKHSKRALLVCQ
# Numbers without * were called inactive; x = not tested or not shown. This is a sample that favours compounds with a hit; in the whole collection about 13% have one here. Cut-off read from the data, not from the text of the source: active = inhibition above about 30%; inactive = the rest.
SMILES,OTUD3 block,USP30 block,USP28 inh,USP8 inh,USP17 block
O=C(NC1CCCCC1)N1CCc2nc(-c3ccccc3)ncc2C1,-1.8,9.9,-6.5,-11.6,2.3
O=C(Nc1ccc(F)cc1)Nc1ccc2ccccc2n1,5.4,31.1*,10.1,50.6*,18.3
Cc1ccc(C)c(Cn2cnc3c(nnn3-c3cccc(F)c3)c2=O)c1,-13.1,-41.4,-16.1,53.6*,x
N=C1/C(=C/c2cn(Cc3ccccc3)c3ccccc23)C(=O)N=C2SC(C(F)(F)F)=NN12,-20.5,-170.0,-6.0,10.3,0.1
O=C(OCc1cccc(Cl)c1)c1ccc2ccccc2n1,17.2,21.5,90.9*,10.5,25.1
CCc1c(C)c(C#N)c2nc3ccccc3n2c1N1CCN(C2CCCC2)CC1,1.7,23.1,11.9,7.4,61.9*
COc1ccc(CNC(=O)c2ccc3c(=O)nc4c(-c5cccc(C)c5)n[nH]n4c3c2)cc1,17.9,-43.7,-0.8,61.0*,9.9
O=C(NCc1ccccn1)c1nc(-c2ccc(F)cc2)no1,-3.8,-8.3,-1.9,0.0,-2.5
Cc1cccc(NC(=O)CCN2C(=O)c3cccnc3Sc3ccccc32)c1C,5.4,14.9,5.0,9.2,x
CC(C)CC(=O)N1CCc2nc(C(=O)Nc3ccccc3)sc2CC1,5.2,0.0,4.6,-1.5,0.9
CC(Nc1ncnc2c1sc1nc(N3CCOCC3)c3c(c12)CCC3)c1ccccc1 (configuration not stated),-4.5,-9.1,-0.9,1.5,50.6*
Cn1cc(-c2nc(C(=O)Nc3cccc(F)c3)cs2)c2cccnc21,-15.0,16.6,7.8,1.3,12.9
Cc1nnc(SCC(=O)Nc2ccc3[nH]c(=O)[nH]c3c2)n1Cc1ccccc1,4.5,-0.9,13.6,-20.6,42.5*
Cc1cc(NC(=O)CSc2ncc(-c3cccc([N+](=O)[O-])c3)n2-c2cccc(Cl)c2)no1,8.3,19.5,3.8,55.5*,9.7
O=C(CSc1nc(C(=O)O)c2ccccc2n1)c1ccc(Cl)cc1,14.9,24.2,7.1,9.8,15.6
O=C(COC(=O)C(c1ccccc1)c1ccccc1)Nc1ccc(N2CCOCC2)cc1,2.2,12.9,19.3,12.7,7.4
Cc1ccc(Nc2c(-c3cccnc3)nc3cc(C)ccn23)cc1,3.9,31.9*,33.0*,-29.8,-9.3
Cc1nc(-c2ccc(NC(=O)N3CCC(Cc4ccccc4)CC3)cc2)no1,7.8,10.2,39.5*,12.9,9.3
COC(=O)c1cc(NC(=O)/C=C/c2ccc(C(C)C)cc2)ccc1N1CCOCC1,-11.5,-21.5,23.2,0.1,-17.5
Cc1cc(C(=O)N2CCCCC2c2ccn[nH]2)c2c(C)noc2n1 (configuration not stated),-5.3,-3.2,-7.9,2.0,-8.7
O=C(Nc1cccc(S(=O)(=O)N2CCCC2)c1)c1ccc(OCC2CCCO2)cc1 (configuration not stated),0.1,19.3,35.6*,11.1,10.2
COc1ccc(OC)c(NC(=O)Cn2cnc3c(c(C)c(C)n3-c3ccccc3)c2=O)c1,-1.8,-47.4,0.0,31.7*,-0.6
CC1=C(C(=O)N2CCCCC2)C(c2cccc(Cl)c2)n2ncnc2N1 (configuration not stated),5.5,18.1,4.4,9.7,2.0
CC(C)C[C@@H]1NC(=O)[C@H](Cc2ccccc2)N(C)C(=O)[C@H](C)NC(=O)c2ccccc2NC(=O)[C@H](Cc2ccc(O)cc2)N(C)C1=O,9.1,19.3,15.4,8.9,41.0*
O=C1CCC[C@]2(CN(S(=O)(=O)N3CCCCC3)C[C@H]2c2cccnc2)N1,5.2,12.5,4.2,17.6,7.2
SMILES,OTUD3 block,USP30 block,USP28 inh,USP8 inh,USP17 block
O=C(Nc1nc2c(s1)COCC2)c1cc(-c2ccco2)on1,17.6,-86.4,5.5,11.2,25.5
COc1cccc(NC(=O)c2ccc(SCCN3CCOCC3)nc2)c1,-5.7,-5.5,40.3*,-5.7,-0.3
CC(O)[C@@H](NC(=O)C1(c2ccccc2)CCN(C(=O)[C@@H]2CCCN2C(=O)OC(C)(C)C)CC1)C(=O)O (some centres not stated),7.9,10.9,4.2,0.0,13.4
Cc1ccc(-c2cc(C(F)F)n3ncc(C(=O)Nc4ccc(O)cc4)c3n2)cc1,8.8,19.8,6.3,60.4*,34.6*
COc1ccccc1CNC(=O)Cc1cc(-c2ccc(Cl)cc2)on1,-14.3,-54.4,-18.0,0.1,14.1
Cc1nc2ncc3c(=O)n(CCN4CCOCC4)ccc3n2n1,1.3,-2.7,0.2,-77.0,-38.2
O=C(Oc1ccccc1Br)c1ccc(Cl)c(S(=O)(=O)N2CCCCC2)c1,1.0,-33.0,-4.6,30.6*,0.0
O=C(NCc1ccc(N2CCOCC2)nc1)c1ccc(F)c(F)c1,-2.8,5.8,-2.0,-35.6,-6.4
O=C(Nc1cccc(-c2noc(C3CCC3)n2)c1)C1CC(=O)N(c2ccccc2)C1 (configuration not stated),-0.3,-1.3,-4.8,41.6*,60.0*
CCn1c(=O)n(CC(=O)N(C)C2CCCCC2)c(=O)c2cnc(-c3ccccc3)nc21,10.5,-6.1,13.4,19.1,6.2
COc1cccc(-c2nc(CSc3nc4ccccc4n4c(C)nnc34)c(C)o2)c1OC,3.0,0.0,-4.3,-15.9,-5.0
COc1ccccc1CNC(=O)c1sc2nc(C)cc(C)c2c1-n1cccc1,18.8,24.7,14.9,8.5,12.2
O=C(NC1CC1)c1ccc(C2Nc3ccccc3S(=O)(=O)N2)cc1 (configuration not stated),-0.6,4.2,-7.4,0.2,-1.3
O=C(Cn1c(CN2CCOCC2)nc2ccccc21)N1CCCC1,8.4,19.3,5.3,-2.1,1.5
Cc1ccc(C(=O)O)cc1NC(=O)C(Sc1cccc(NC(=O)c2cccc(Cl)c2)c1)c1ccccc1 (configuration not stated),28.7,91.1*,46.7*,39.6*,84.7*
CNc1nc(C2CCN(C(=O)Cc3c[nH]c4ccccc34)C2)nc2c1CN(C)CC2 (configuration not stated),-2.2,-19.7,-4.2,-1.4,4.5
Cn1c2ccccc2c(=O)c2c(=O)n(Cc3ccccc3)c(-c3ccccc3F)nc21,-15.2,-15.0,0.4,2.1,65.9*
COc1ccccc1/C=C/C(=O)NC(Cc1ccccc1)c1nc2ccccc2[nH]1 (configuration not stated),-5.1,-88.9,-1.9,91.9*,45.5*
COc1ccc(OC)c(NC(=O)C2c3ccccc3C(=O)N(C3CCCC3)C2c2cccs2)c1 (configuration not stated),0.1,4.4,-4.9,-0.3,-1.5
COCC(=O)N1CCC2(CC1)NC(=O)N(CCc1ccccc1)C2=O,-0.9,0.9,-6.8,-5.0,2.0
CC(C)n1ncc2[nH]c(-c3ccc(N4CCN(C(=O)N5CCOCC5)CC4)cc3)nc21,11.2,22.9,0.1,8.8,12.8
Cc1nc(N2CCOCC2)nc2c1COCC21CCN(Cc2ccccc2F)C1 (configuration not stated),-8.7,-13.9,-19.6,-34.9,-16.5
COc1ccc(-c2n[nH]c3c2CN(C(=O)/C=C/c2ccccc2)CC3)cc1,1.4,22.6,6.7,-35.5,-0.1
COc1ccc(CCC(=O)Nc2ccc3c(c2)Sc2ccccc2C(=O)N3C)cc1,15.9,39.4*,31.7*,25.1,x
COc1ccc(S(=O)(=O)N2CCCCC2)cc1NC(=O)c1ccc(OCC2CCCO2)cc1 (configuration not stated),4.8,46.9*,11.0,-9.1,20.4
